Data: the supplement of paper PMC8728848
The full list was thinned out, with the strongest signals kept by preference.

Assays:
Assay in all cases: glycan array binding signal (z-score within array); higher = stronger binding
Conditions in all cases: glycan notation: IUPAC condensed, linker removed
Gal6P(b1-4)GlcNAc = molecular target: Gal6P(b1-4)GlcNAc
Method in brief: (§1)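 Glycan array data were curated from 3228 arrays in the Consortium for Functional Glycomics database and kept only where the protein sequence was available. Glycan names were converted to IUPAC-condensed notation, and columns mapping to the same glycan were averaged. The binding signal is a within-array Z-score, averaged across arrays of the same protein sequence at different concentrations or buffers and across linkers. Negative Z-scores can be read as non-binding.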

GalNAc(b1-3)GlcNAc = molecular target: GalNAc(b1-3)GlcNAc
Method in brief: as §1

[1] = molecular target: GalNAc(b1-4)GlcNAc(b1-2)Man(a1-3)[GalNAc(b1-4)GlcNAc(b1-2)Man(a1-6)]Man(b1-4)GlcNAc(b1-4)GlcNAc
Method in brief: as §1

GalNAc(b1-6)GalNAc = molecular target: GalNAc(b1-6)GalNAc
Method in brief: as §1

GalNAc3S(b1-4)GlcNAc3S = molecular target: GalNAc3S(b1-4)GlcNAc3S
Method in brief: as §1

GlcA(b1-6)Gal = molecular target: GlcA(b1-6)Gal
Method in brief: as §1

[2] = molecular target: GlcA3S(b1-3)Gal(b1-4)GlcNAc(b1-2)Man
Method in brief: as §1

[3] = molecular target: GlcNAc(a1-4)Gal(b1-4)GlcNAc
Method in brief: as §1

[4] = molecular target: GlcNAc(b1-3)Gal(b1-3)GalNAc
Method in brief: as §1

[5] = molecular target: GlcNAc(b1-3)Gal(b1-4)GlcNAc(b1-2)Man(a1-3)[GlcNAc(b1-3)Gal(b1-4)GlcNAc(b1-2)Man(a1-6)]Man(b1-4)GlcNAc(b1-4)[Fuc(a1-6)]GlcNAc
Method in brief: as §1

[6] = molecular target: GlcNAc(b1-3)Gal(b1-4)GlcNAc(b1-3)Gal(b1-4)GlcNAc(b1-2)[GlcNAc(b1-3)Gal(b1-4)GlcNAc(b1-3)Gal(b1-4)GlcNAc(b1-6)]Man(a1-6)[GlcNAc(b1-3)Gal(b1-4)GlcNAc(b1-3)Gal(b1-4)GlcNAc(b1-2)Man(a1-3)]Man(b1-4)GlcNAc(b1-4)[Fuc(a1-6)]GlcNAc
Method in brief: as §1

[7] = molecular target: GlcNAc(b1-3)Gal(b1-4)GlcNAc(b1-3)Gal(b1-4)GlcNAc(b1-3)Gal(b1-4)GlcNAc(b1-2)Man(a1-3)[GlcNAc(b1-3)Gal(b1-4)GlcNAc(b1-3)Gal(b1-4)GlcNAc(b1-3)Gal(b1-4)GlcNAc(b1-2)Man(a1-6)]Man(b1-4)GlcNAc(b1-4)[Fuc(a1-6)]GlcNAc
Method in brief: as §1

[8] = molecular target: GlcNAc(b1-3)[GlcNAc(b1-4)][GlcNAc(b1-6)]GlcNAc
Method in brief: as §1

[9] = molecular target: GlcNAc(b1-3)[GlcNAc(b1-6)]GalNAc
Method in brief: as §1

Kdn(a2-6)Gal(b1-4)GlcNAc = molecular target: Kdn(a2-6)Gal(b1-4)GlcNAc
Method in brief: as §1

Man(a1-3)[Man(a1-6)]Man = molecular target: Man(a1-3)[Man(a1-6)]Man
Method in brief: as §1

[10] = molecular target: Neu5Ac(a2-3)Gal(b1-3)GalNAc6S
Method in brief: as §1

[11] = molecular target: Neu5Ac(a2-3)Gal(b1-4)GlcNAc(b1-3)Gal(b1-4)GlcNAc(b1-3)Gal(b1-4)GlcNAc(b1-2)Man(a1-3)[Neu5Ac(a2-3)Gal(b1-4)GlcNAc(b1-3)Gal(b1-4)GlcNAc(b1-3)Gal(b1-4)GlcNAc(b1-2)Man(a1-6)]GalNAc
Method in brief: as §1

[12] = molecular target: Neu5Ac(a2-3)Gal(b1-4)GlcNAc(b1-6)[Neu5Ac(a2-3)Gal(b1-3)]GalNAc
Method in brief: as §1

[13] = molecular target: Neu5Ac(a2-3)Gal(b1-4)[Fuc(a1-3)]GlcNAc(b1-6)[Gal(b1-3)]GalNAc
Method in brief: as §1

[14] = molecular target: Neu5Ac(a2-3)[GalNAc(b1-4)]Gal(b1-4)Glc
Method in brief: as §1

[15] = molecular target: Neu5Ac(a2-6)Gal(b1-4)GlcNAc(b1-2)Man(a1-6)[GlcNAc(b1-2)Man(a1-3)]Man(b1-4)GlcNAc(b1-4)GlcNAc
Method in brief: as §1

[16] = molecular target: Neu5Ac(a2-6)Gal(b1-4)GlcNAc(b1-3)Gal(b1-4)GlcNAc(b1-3)Gal(b1-4)GlcNAc(b1-2)Man(a1-3)[Neu5Ac(a2-6)Gal(b1-4)GlcNAc(b1-3)Gal(b1-4)GlcNAc(b1-3)Gal(b1-4)GlcNAc(b1-2)Man(a1-6)]GalNAc
Method in brief: as §1

[17] = molecular target: Neu5Ac(a2-6)Gal(b1-4)GlcNAc(b1-3)Gal(b1-4)GlcNAc(b1-3)GalNAc
Method in brief: as §1

Neu5Ac(a2-6)GalNAc = molecular target: Neu5Ac(a2-6)GalNAc
Method in brief: as §1

[18] = molecular target: Neu5Ac(a2-6)GalNAc(b1-4)GlcNAc6S
Method in brief: as §1

[19] = molecular target: Neu5Ac(a2-8)Neu5Ac(a2-8)Neu5Ac
Method in brief: as §1

[20] = molecular target: Neu5Gc(a2-3)Gal(b1-3)GlcNAc
Method in brief: as §1

[21] = molecular target: Neu5Gc(a2-3)Gal(b1-4)GlcNAc(b1-3)Gal(b1-4)GlcNAc(b1-2)Man(a1-3)[Neu5Gc(a2-3)Gal(b1-4)GlcNAc(b1-3)Gal(b1-4)GlcNAc(b1-2)Man(a1-6)]Man(b1-4)GlcNAc(b1-4)GlcNAc
Method in brief: as §1

B1: AFL5 (Aspergillus fumigatus), Q4WB00 (protein)
chain: MDNFMEMTKKLGHQPELLRLRALDATYDDALEGKLVVAPLDMSEPGKKILDSGTADGTWLRNVRSKQSVPHDYYGSDVEGELFPKDPDGITYFAHSFKDPWPQQYLGFFDLVHIRGSLAGSAPEGPAPVIQNLTTLLKPGGWVQLMEMNAFSPPPNGPAMTDFAKMASEMFTGIGVGDFANNNKSMLEDAGLKNVQEKRVIVNLGKKAKPELHDQSIHGVTGPIVPLTSVARTVKSSFTGEQLDALPARVKEELETEGGQVEMIIAFGQKA
With B1 the “glycan array binding signal (z-score)” value (Gal6P(b1-4)GlcNAc) was -0.398, the “glycan array binding signal (z-score)” value (GalNAc(b1-3)GlcNAc) was -0.465 and the “glycan array binding signal (z-score)” value [1] was 0.619. The “glycan array binding signal (z-score)” value (GalNAc(b1-6)GalNAc) was -0.013, the “glycan array binding signal (z-score)” value (GalNAc3S(b1-4)GlcNAc3S) was -0.187 and the “glycan array binding signal (z-score)” value (GlcA(b1-6)Gal) was -0.217. The “glycan array binding signal (z-score)” value [2] was 0.082, the “glycan array binding signal (z-score)” value [3] was -0.335 and the “glycan array binding signal (z-score)” value [4] was 0.205. The “glycan array binding signal (z-score)” value [5] was 0.456, the “glycan array binding signal (z-score)” value [6] was 1.94 and the “glycan array binding signal (z-score)” value [7] was 1.47. For the same binder, the “glycan array binding signal (z-score)” value [8] was -0.493, the “glycan array binding signal (z-score)” value [9] was -0.216 and the “glycan array binding signal (z-score)” value (Kdn(a2-6)Gal(b1-4)GlcNAc) was 0.092. For the same binder, the “glycan array binding signal (z-score)” value (Man(a1-3)[Man(a1-6)]Man) was 0.203, the “glycan array binding signal (z-score)” value [10] was -0.456 and the “glycan array binding signal (z-score)” value [11] was 2.14. The “glycan array binding signal (z-score)” value [12] was -0.74, the “glycan array binding signal (z-score)” value [13] was 0.716 and the “glycan array binding signal (z-score)” value [14] was -0.53. For the same binder, the “glycan array binding signal (z-score)” value [15] was -0.146, the “glycan array binding signal (z-score)” value [16] was 2.17 and the “glycan array binding signal (z-score)” value [17] was -0.298. For the same binder, the “glycan array binding signal (z-score)” value (Neu5Ac(a2-6)GalNAc) was -0.731, the “glycan array binding signal (z-score)” value [18] was 0.024 and the “glycan array binding signal (z-score)” value [19] was 0.079. The “glycan array binding signal (z-score)” value [20] was -0.526 and the “glycan array binding signal (z-score)” value [21] was 0.635.
